# Reference: PubChem BioAssay (NCI)
# This is part of a sample that, as a whole, favours compounds with a hit. Of some 79,000 tested, about 15% had one in any assay. Unmarked numbers belong to inactive results. The source made the active and inactive calls. Cut-off read from the data, not from the text of the source: active = growth inhibition above about 70%; inactive = the rest.
# Key:
# [1] = NCI Yeast Anticancer Drug Screen. Data for the rad50 strain (AID 155);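 note: 0% = growth of vehicle-only cultures of the same strain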; settings: S. cerevisiae rad50 strain growth inhibition, hits give high values
# Outline: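 Compounds were tested on a yeast strain with an engineered DNA damage repair alteration; the reported value is growth inhibition normalised to vehicle treatment.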
# [2] = NCI Yeast Anticancer Drug Screen. Data for the mec2-1 strain (AID 157); settings: S. cerevisiae mec2-1 strain, hits give high values
# Outline: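 Growth inhibition is read against vehicle-treated controls after compound exposure of the mec2-1 yeast strain, which is defective in DNA damage repair or cell cycle control.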
# [3] = NCI Yeast Anticancer Drug Screen. Data for the sgs1 mgt1 strain (AID 161);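 note: 0% = growth of cultures given vehicle only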; settings: S. cerevisiae sgs1 mgt1 strain, hits give high values
# Outline: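 Percent growth inhibition was derived by comparing compound-exposed mutant yeast with vehicle-exposed cultures. The strain carries alterations in DNA damage repair.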
# [4] = NCI Yeast Anticancer Drug Screen. Data for the cln2 rad14 strain (AID 165);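 note: 0% = growth equal to vehicle treated cultures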; settings: S. cerevisiae cln2 rad14 strain, hits give high values
# Outline: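 Growth inhibition, relative to vehicle-treated controls, is the read-out. The test organism is a yeast strain with defined genetic alterations, cln2 rad14.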
# [5] = NCI Yeast Anticancer Drug Screen. Data for the bub3 strain (AID 167); settings: S. cerevisiae bub3 mutant strain, hits give high values
# Outline: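 Growth of a checkpoint-deficient yeast mutant is measured after compound exposure. Values represent inhibition relative to vehicle.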
# [6] = NCI Yeast Anticancer Drug Screen. Data for the mlh1 rad18 strain (AID 175); settings: S. cerevisiae mlh1 rad18 strain growth inhibition, hits give high values
# Outline: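 Cells of a genetically altered yeast strain, deficient in DNA damage repair, were treated with compound. Their growth was then compared with that of vehicle-treated cultures to give inhibition.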
# [7] = at 5.0 µM (retest, dose inferred, filed as 0.5)
# [8] = at 50.0 µM (retest, dose inferred, filed as 5.0)
Compound,"growth inhibition [1, 7]","growth inhibition [1, 8]",growth inhibition ([1]; at 50.0 µM),"growth inhibition [2, 7]","growth inhibition [2, 8]",growth inhibition ([2]; at 50.0 µM),"growth inhibition [3, 7]","growth inhibition [3, 8]",growth inhibition ([3]; at 50.0 µM),"growth inhibition [4, 7]","growth inhibition [4, 8]",growth inhibition ([4]; at 50.0 µM),"growth inhibition [5, 7]","growth inhibition [5, 8]",growth inhibition ([5]; at 50.0 µM),"growth inhibition [6, 7]","growth inhibition [6, 8]",growth inhibition ([6]; at 50.0 µM)
CC(=O)O[C@H]1[C@@H]2CC(C)(C)CC2=C(C=O)C2(C=O)CC12C (stereo not given in full),40%,99% (active),99.5% (active),65%,100% (active),99.5% (active),62%,99% (active),99.7% (active),37%,99% (active),99.2% (active),54%,99% (active),46.8%,55%,99% (active),99.7% (active)
COc1ccc(NC(=S)N/N=C/c2cccc(C)n2)cc1,8%,98% (active),67.4%,0%,94% (active),82.5% (active),13%,90% (active),86.5% (active),23%,88% (active),83.3% (active),-22%,85% (active),85.9% (active),10%,95% (active),89.4% (active)
Cc1cc(C)nc(NS(=O)(=O)c2ccc(Nc3nc(-c4cccc([N+](=O)[O-])c4)cs3)cc2)n1,14%,99% (active),23.1%,-1%,99% (active),30.5%,7%,99% (active),47.6%,-26%,98% (active),51.9%,34%,99% (active),75.2% (active),5%,99% (active),53%
CNc1ccc(N=O)cc1,-1%,90% (active),87.8% (active),27%,99% (active),90.8% (active),5%,57%,89% (active),19%,81% (active),74.7% (active),25%,98% (active),89.2% (active),19%,98% (active),87.6% (active)
Nc1nc(-c2ccccc2)cc(-c2ccccc2O)n1,7%,-1%,40.8%,0%,15%,20.5%,12%,19%,62.6%,13%,9%,69.2%,9%,23%,26.1%,8%,11%,67.7%
O=C1/C(=C\c2ccccc2)CCC/C1=C\O,-139%,-89%,39.9%,-46%,-40%,46.5%,-50%,-44%,6.4%,-56%,-56%,33.9%,-64%,-68%,20%,-112%,-92%,58.2%
COc1cc2c(cc1C(C)C)CCC1C(C)(C#N)CCCC21C (stereo not given),-6%,-21%,34.4%,3%,-11%,46.5%,-11%,-29%,47.5%,1%,-22%,80.1% (active),0%,-10%,45.1%,-3%,-29%,88.8% (active)
CCCCCCCCCCCCC1N=C(N)N2CCCC2=C1C(=O)OC (stereo not given),82% (active),99% (active),89.2% (active),99% (active),99% (active),91.5% (active),69%,99% (active),87.4% (active),100% (active),99% (active),90.5% (active),99% (active),99% (active),90.4% (active),99% (active),99% (active),84.7% (active)
CCCCCCCCCC(=O)CC(=O)c1c(O)cccc1O,33%,83% (active),86% (active),20%,92% (active),90.3% (active),52%,96% (active),90.5% (active),22%,83% (active),88.9% (active),42%,94% (active),87.3% (active),40%,95% (active),86.2% (active)
CC[C@]1(O)C[C@H]2[C@@H]3CCc4cc(OC)ccc4[C@H]3CC[C@]2(C)[C@H]1O,-3%,98% (active),46%,-6%,98% (active),48.5%,-4%,98% (active),49.9%,-6%,87% (active),68.9%,2%,97% (active),49.8%,-4%,99% (active),46.4%
CN(C)CC(CN(C)C)C(=O)c1ccc(Oc2ccc(Cl)cc2)cc1,72% (active),98% (active),7.8%,60%,99% (active),52.3%,85% (active),99% (active),50.9%,36%,98% (active),5.15%,72% (active),99% (active),51.6%,92% (active),98% (active),6.95%
CCCCCCCCCCCC[N+]1(C)CCCC1c1cccnc1 (stereo not given),19%,97% (active),50.5%,13%,98% (active),97.5% (active),4%,98% (active),51.9%,5%,98% (active),94.3% (active),27%,92% (active),97.5% (active),19%,97% (active),96.9% (active)
O=S(=O)(Nc1ccc(NS(=O)(=O)c2ccccc2)c(N2N=N2)c1)c1ccccc1,1%,69%,86.3% (active),2%,80% (active),66.2%,4%,76% (active),88.9% (active),0%,55%,79.1% (active),-2%,62%,75.4% (active),-2%,79% (active),76.6% (active)
CC(C)N(CCO)CC(O)Cn1cnc2c(N)ncnc21 (stereo not given) (tested in a mixture with another compound),-17%,0%,-37.5%,-9%,-8%,7.75%,-14%,1%,-15.6%,-18%,-6%,40.2%,-8%,-6%,-4.65%,-8%,-5%,43%
Cc1c2ccncc2c(C)c2c1sc1ccccc12,83% (active),94% (active),89.5% (active),38%,96% (active),90% (active),43%,94% (active),88.8% (active),32%,95% (active),88.8% (active),55%,95% (active),84.5% (active),77% (active),91% (active),83.3% (active)
O=c1oc2c(-c3ccccc3)cccc2c(O)c1-c1ccccc1,-2%,58%,48.6%,-2%,86% (active),60.2%,3%,87% (active),58.9%,0%,36%,33%,-4%,79% (active),55%,0%,81% (active),70.5% (active)
Brc1cc2c(c(Br)c1Br)C(Br)(Br)C(c1ccccc1)=N2,6%,80% (active),73.3% (active),10%,85% (active),58.1%,25%,85% (active),78.6% (active),3%,32%,60.4%,1%,90% (active),27.6%,13%,89% (active),75.3% (active)
Nc1cc2[nH]c(=O)c3cc(Cl)ccc3c2cc1Cl,83% (active),94% (active),89.8% (active),7%,79% (active),-3.35%,26%,86% (active),47.6%,8%,58%,-24.2%,8%,59%,-5.15%,65%,95% (active),61.2%
C/C(=N\NC(N)=S)c1ccc(Oc2ccccc2)cc1,50%,77% (active),98.9% (active),43%,75% (active),98.5% (active),65%,93% (active),99% (active),27%,70% (active),98.5% (active),35%,70% (active),98.8% (active),63%,89% (active),97.8% (active)
OC(C(=Nc1ccccc1)c1ccccc1)c1ccccc1 (stereo not given),50%,96% (active),98.7% (active),11%,99% (active),98.6% (active),1%,98% (active),99.2% (active),-3%,98% (active),98.8% (active),15%,98% (active),97.8% (active),39%,99% (active),99.1% (active)
